# Compound activity from PubChem.
# Hits are enriched below; roughly 1.3% of the tested compounds scored in any of these assays.
# AMA1-RON2 inh = disrupts binding of P. falciparum AMA1 to RON2. AlphaScreen AMA1-biotinylated RON2 peptide binding. Potency, µM (doses to about 58.2 µM), for inactives: at the highest dose activity change, negative = inhibition, hits mostly inhibitors. 0.2% of 360,000 active. AID 720542;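 also: 0% = vehicle wells and -100% = peptide control; nearly all actives have a fitted effect of over 45% in size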
#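 AMA1 (3D7) with his tag at 25 nM final met compounds first, then biotinylated RON2 peptide at 25 nM; detection used donor plus acceptor beads, 10 µg/mL apiece, read by AlphaScreen after 30 min at room temperature.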
# Tb PYK inh = inhibitors of Trypanosoma brucei pyruvate kinase. TbPYK enzyme, Kinase-Glo Plus ATP luminescence, 45 min. Potency, µM (series often up to 76.8 µM), inactives show at the highest dose activity, negative = inhibition, usual class: inhibitors. 0.12% of 410,000 active; also: nearly all actives have a fitted effect of over 50% in size
#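 Assay buffer: 50 mM TEA pH 7.2, 100 mM KCl, 10 mM MgCl2, 0.05% BSA, 0.01% Tween-20. Pyruvate kinase from T. brucei plus substrate met compound, then ADP (130 uM final). Luminescence was read post 45 min RT.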
# Vaccinia mCherry = vaccinia inhibition (mCherry reporter); Vaccinia virus mCherry reporter infection, fluorescence; 0.63% of 310,000 active; Potency, µM (top dose mostly 36.5 µM), for inactives: at the top dose activity change, negative = inhibition, actives largely listed as inhibitors; AID 720579; calls by dose curve; tested in A549 cells; also: nearly all actives have a fitted effect of over 35% in size
# LmPK inhibitor = LmPK (Leishmania mexicana) enzyme inhibition | Potency, µM (top dose mostly 57.5 µM), for the others: at the top dose activity change, negative = inhibition, actives largely listed as inhibitors | 0.37% of 290,000 active | AID 1721 | Q27686 | purified LmPK, Kinase-Glo ATP luminescence, 1 h
# Target sequence (Q27686 whole entry, looked up): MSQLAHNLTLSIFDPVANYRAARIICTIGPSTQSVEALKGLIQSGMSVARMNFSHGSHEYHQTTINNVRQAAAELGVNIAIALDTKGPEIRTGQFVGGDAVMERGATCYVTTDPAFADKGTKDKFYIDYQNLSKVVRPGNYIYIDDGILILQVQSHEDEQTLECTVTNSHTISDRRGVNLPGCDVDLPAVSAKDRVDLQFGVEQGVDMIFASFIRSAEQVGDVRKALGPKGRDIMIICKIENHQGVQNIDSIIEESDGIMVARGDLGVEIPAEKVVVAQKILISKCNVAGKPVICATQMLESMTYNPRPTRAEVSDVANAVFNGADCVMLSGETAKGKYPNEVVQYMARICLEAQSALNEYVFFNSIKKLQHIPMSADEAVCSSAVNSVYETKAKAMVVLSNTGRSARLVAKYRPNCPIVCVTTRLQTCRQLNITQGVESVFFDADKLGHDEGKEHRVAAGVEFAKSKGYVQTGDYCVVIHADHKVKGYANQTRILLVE
#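 ATP generated from ADP (0.1 mM) and PEP (0.5 mM) by 0.1 nM LmPK over 1 h at room temperature (pH 7.2 imidazole buffer) was detected by coupled luciferase luminescence. Values were normalized to uninhibited and no-enzyme wells.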
# RE007 growth inh = less growth of the S. pombe RE007 Vpr strain | S. pombe RE007 Vpr strain, BacTiter-Glo ATP luminescence, 24 h | Potency, µM (series often up to 92.2 µM), for the others: at the top dose activity change, negative = less growth, actives largely listed as inhibitors | 0.21% of 360,000 active | AID 651644; active = well fitted falling curve with a large enough effect; inconclusive = small, poorly fitted or top-dose-only effect; inactive = no such curve, though single readings can be large or run the other way; also: nearly all actives have a fitted effect of over 50% in size
#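 Fission yeast strain RE007, carrying one chromosomally integrated HIV-1 vpr copy, was seeded at OD 0.01 in PMG+AL medium with 23 nL pinned compound. After 24 h at 30 °C and 99% humidity, viability was read by BacTiter-Glo luminescence.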
# Vaccinia Venus = inhibitors of vaccinia virus (Venus reporter) | Vaccinia virus Venus reporter expression, fluorescence | Potency, µM (top dose mostly 36.5 µM), without a hit: at the highest dose activity change, negative = inhibition, actives largely listed as inhibitors | 0.46% of 330,000 active; calls by dose curve; tested in A549 cells; also: nearly all actives have a fitted effect of over 30% in size
# * = called active by the depositor; i = inactive; ? = inconclusive; nt = no result given; [ ] = another dose, or the depositor's remark. Unless noted, calls follow the shape of the dose curve; as a rule, active = well fitted curve in the direction sought with a large enough effect; inconclusive = small, poorly fitted or top-dose-only effect, or another doubt; inactive = no such curve, though single readings can be large; an effect the other way counts as inactive or inconclusive. Unless noted, % is scaled to controls: 0 for no effect and ±100 for the full control effect; potency is read from the fitted curve at half-maximal effect.
SMILES,AMA1-RON2 inh,Tb PYK inh,Vaccinia mCherry,LmPK inhibitor,RE007 growth inh,Vaccinia Venus
COC(=O)c1ccc2nc(-c3ccc4c(c3)OCO4)cn2c1,-14.1%,-11.9%,-0.6%,?,-15.9%,-4.2%
COC(=O)c1ccc(CN2CCC3(CCC(CNC(=O)c4ccco4)O3)CC2)cc1 (centres undefined),nt,nt,-1.5%,nt,nt,-18.7%
C=CC(=O)Nc1ccc(CN2C(=O)N(c3c(Cl)c(OC)cc(OC)c3Cl)Cc3cnc(NCCCCN(CC)CC)nc32)cc1,-27.6%,-4.4%,?,nt,-10.4%,3.16µM*
COc1ccc(C(=O)Nc2cccc(C)c2)cc1,6.6%,nt,nt,14.1µM*,-1.7%[3.69 µM],nt
O=C(c1cnn(-c2nccc(-c3ccco3)n2)c1C1CC1)N1CCCCC1c1cccnc1 (centres undefined),nt,nt,-0.1%,nt,nt,2.5%
O=C(Nc1ccc2c(c1)OCO2)c1noc2c1CCCC2,-6.7%,-10.6%,-21.7%,-20.6%,5.01µM*,-13.9%
CCCCn1c(/C=C/c2ccco2)nc2ccccc21,15.3%,1.0%,-6.9%,-0.7%,0.0%,-0.3%
Cc1cccc(-n2c(C)n[nH]c2=S)c1,-2.6%,?,-2.9%,-28.9%,-4.0%,-15.5%
COc1cc(/C=C/c2ccc3cccc(O)c3n2)cc(OC)c1OC,103.3%,-12.7%,8.91µM*,-1.0%,3.4%,-21.8%
CCOc1ccc(NC(=O)Nc2cccnc2)cc1,-22.1%,-6.8%,-11.9%,25.1µM*,?,4.8%
Cc1ncc2c(c1CNC(=O)c1ccc3c(c1)OCO3)CCN(C(=O)c1cnsn1)C2,nt,nt,-9.6%,nt,nt,-6.2%
O=C(Oc1cccc2cccnc12)c1ccc(N2C(=O)C3C4CCC(C4)C3C2=O)cc1 (centres undefined),72.5%,2.9%,-25.9%,0.7%,?,-21.2%
COC(=O)C1CCCCN1Cc1ccc2c(c1)CN(C(=O)c1ccc(F)cc1)CCO2 (centres undefined),nt,nt,-6.2%,nt,nt,-1.2%
c1ccc(-c2cn(C[C@H]3CC[C@H](Cn4cc(-c5ccccn5)nn4)O3)nn2)nc1,1µM*,0.5%,-7.1%,-5.2%,-4.1%,0.4%
CC(C)CN(C(=O)COC(=O)c1ccc(Br)cc1)c1c(N)n(Cc2ccccc2)c(=O)[nH]c1=O,0.2%,-6.1%,?,nt,-16.9%,12.6µM*
CC(=O)c1ccc(-c2ccc3c4c(ccc3c2)OC(CNC(=O)C(C)N2CCOCC2)C4)s1 (centres undefined),nt,nt,-17.5%,nt,nt,-18.0%
Cc1cc(/C(N)=N/OC(=O)c2cccc(Cl)c2)no1,-5.5%,0.4%,-9.5%,-9.4%,-5.4%,-5.9%
CCCN(CCC)Cc1c(C(=O)N/N=C/C(C)=C\c2ccco2)nnn1-c1nonc1N,14.8%,3.6%,10µM*,4.9%,-5.7%,?
Cc1ccc(C)c(OCC(=O)N(Cc2ccccc2)c2c(N)n(Cc3ccccc3)c(=O)[nH]c2=O)c1,-6.5%[11.6 µM],-2.4%,28.2µM*,nt,-5.9%,?
CO[C@]1(NC(=O)Cc2cccs2)C(=O)N2C(C(=O)O)=CC(COC(N)=O)S[C@H]21 (some centres undefined),nt,2.4%,nt,nt,nt,nt
CCOC(=O)C1=C(c2ccccc2)NC(=S)NC1c1ccc(Cl)c([N+](=O)[O-])c1 (centres undefined),nt,nt,nt,-1.3%,nt,nt
CCOc1cccc(CNCCc2c(C)[nH]c3ccc(OC(F)(F)F)cc23)c1O,-4.6%,7.2%,?,1.8%,-6.7%,10µM*
COc1ccc(C(=O)NC(=S)Nc2cccc(S(=O)(=O)N3CCOCC3)c2)cc1,33.4%,2.7%,-29.5%,-1.1%,9.3%,?
CC(C)=CCOc1ccc(/C=C/C(=O)c2ccc(OCC=C(C)C)cc2OCC(=O)O)cc1,nt,2.3%,nt,nt,nt,nt
COc1cccc(/C=N/NC(=O)C(=O)Nc2ccccc2OC(F)(F)C(F)F)c1O,51.6%,-9.5%,10µM*,5.2%,-5.4%,?
SMILES,AMA1-RON2 inh,Tb PYK inh,Vaccinia mCherry,LmPK inhibitor,RE007 growth inh,Vaccinia Venus
O=C(Nc1nccs1)c1cn2ccccc2n1,108.6%,-4.0%,nt,25.1µM*,1.5%,nt
CC(C)COc1ccc(CSCCNC(=S)Nc2ccccc2)cc1,-1.5%,3.2%,nt,-3.0%,3.2%,10µM*
COc1cccc(-c2ccnc(-n3ncc(C(=O)NCc4cccnc4)c3C3CC3)n2)c1,nt,nt,-16.9%,nt,nt,-2.8%
O=C1CC(N2CCSCC2)C(=O)N1c1cccc(Br)c1 (centres undefined),7.6%,-22.5%,i,2.3%,31.6µM*,-5.9%
Cc1cc(/C=C/c2ccnc3ccccc23)ccc1N(C)C,nt,nt,-4.4%,nt,nt,-15.8%
COc1cccc(C(=O)Nc2ccccc2)c1,-14.0%,-12.2%,nt,?,-16.8%,nt
S=c1[nH]nc(CCc2nc3ccccc3[nH]2)n1-c1cccc(Cl)c1,53.9%,?,-4.9%,10µM*,2.1%,-3.8%
COc1cc(=O)n2c(c1C(=O)NCc1nonc1C)CCN(C(=O)c1cccc(C)c1C)CC2,nt,nt,i,nt,nt,0.0%
OC1(c2cccnc2)CCN(Cc2ccc3c(c2)CN(Cc2cccc(C(F)(F)F)c2)CCO3)CC1,nt,nt,-27.4%,nt,nt,-23.5%
COc1cc(C2c3cc4c(cc3OC(NNC(N)=S)C2C)OCO4)cc(OC)c1OC (centres undefined),19.3%,-13.7%,2.82µM*,nt,-13.6%,?
COc1ccc2ccccc2c1CN1CCOc2ccc(CN3CCN(CCO)CC3)cc2C1,nt,nt,-10.3%,nt,nt,-7.0%
CC(C)c1ccc(NCCC(=O)c2cccs2)cc1,-23.5%,-0.1%,-12.3%,-1.6%,31.6µM*,-4.8%
C/C=C/C(=O)OCC(=O)Nc1cc([N+](=O)[O-])ccc1Cl,2.6%,-5.8%,11.2µM*,-2.6%,nt,?
CC12CCC(C(=O)N/N=C/c3ccc(O)cc3O)(OC1=O)C2(C)C (centres undefined),55.6%,-14.9%,14.1µM*,-6.7%,5.2%,-26.7%
O=C(CCl)Nc1cc(SCC(O)CO)cc([N+](=O)[O-])c1 (centres undefined),-4.1%,-0.7%,2.82µM*,1.5%,0.0%,3.98µM*
CSc1nc(N(C)CCO)c2sc3nc(-c4ccco4)c4c(c3c2n1)CCC4,11.9µM*,-9.7%,nt,0.1%,-3.5%,nt
CC1C/C(=C\c2cccnc2)C(=O)/C(=C/c2cccnc2)C1 (centres undefined),-3.2%,-8.0%,?,-7.1%,?,8.91µM*
Cc1cccc(-n2c(C)nnc2SCC(=O)NC(C)c2ccco2)c1 (centres undefined),nt,nt,-19.8%,nt,nt,-15.8%
COc1cc([N+](=O)[O-])c(OC)cc1SCc1n[nH]c(=S)n1-c1ccc(F)cc1,9.8%,?,i,?,-10.6%,-9.4%
O=C(/C=C\Nc1ccc2c(c1)OCO2)c1cccs1,?,?,-19.8%,11.2µM*,?,-15.8%
